Screening results deposited in PubChem by University of Kansas High Throughput Screening Laboratory.
The entries come from a sample that favours hits as a whole.
mHTT-CaM PPI inh: disrupts binding of mutant huntingtin to calmodulin; P42858; AlphaScreen His-mHTT/GST-CaM binding, luminescence; inhibition, % at 15 µM; hit rate 3.6% among 190,000; AID 1671202;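 further: 0% = both proteins with DMSO and 100% = one protein alone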
Pf apPOL block: Pf-apPOL DNA polymerase inhibition. hit rate 0.25% among 210,000. inhibition, % at 10 µM. Recombinant Pf-apPOL, molecular beacon fluorescence, 1.5 h. AID 1794808
* hit, by the source's call; x = not tested or not shown; + = active, no number. No stated cut-off is given here; in the data, active means inhibition above about 50%; inactive means the rest.

SMILES	mHTT-CaM PPI inh	Pf apPOL block
COc1ccc(CCN2C(=S)NC3c4cc([N+](=O)[O-])ccc4OC2(C)C3C)cc1OC (stereo not drawn)	61*	0
COc1ccc(C(Nc2cccc(C)n2)c2ccc3ccc(C)nc3c2O)cc1C (stereo not drawn)	89*	-92
CC(=Cc1ccccc1)C=C1SC(=S)N(C2CC(=O)N(CCCCCC(=O)O)C2=O)C1=O (stereo not drawn)	53*	-94
Cc1ccc(CNC(=O)CN2CCN(C(=O)Nc3ccc(Cl)cc3)CC2=O)cc1	1	-3
COc1cc(O)c(C(CCN2CCOCC2)c2ccc(N(C)C)cc2)c(OC)c1 (stereo not drawn)	58*	-7
CC1CCN(CCCNc2ccc(-c3nc(-c4ccc(F)cc4)no3)cn2)CC1	35	-4
Cn1nc(CC#N)c(C#N)c1N	x	11
CCCCCCN1C[C@H](n2cc(-c3ccc(F)cc3)nn2)[C@@H](O)C[C@@H]1c1ccc(OC)cc1	67*	1
CCN1C(=O)/C(=C2\C=Cc3ccccc3N2CC)SC1=Nc1ccc(N2CCOCC2)cc1	0	-3
COc1c(Cl)cnn(-c2ccccc2)c1=O	-2	-4
COc1ccc(Nc2ncc3c(n2)CCN(Cc2ccccc2OC)C3)cc1	45	-11
Cc1cccc(NC(=O)c2ccc(NCc3ccc4c(c3)OCO4)c([N+](=O)[O-])c2)c1	12	0
O=c1c2c3c(sc2nc2ccc(NCc4ccco4)nn12)CCCC3	79*	-3
COCC(=O)N1CCc2cn(CC(C)C)c3cccc(c23)C1	76*	-7
Cc1ccc(C)c(N2CCN(c3ncnc4c3nc3n4CCCC3)CC2)c1	19	-3
Cc1ccc(COCc2nn(C)c3c2CN(C(=O)Nc2cccc(F)c2)CC3)cc1	25	-3
CCc1c(C)[nH]n(-c2nn[nH]n2)c1=O	100*	x
COc1ccc(I)cc1S(=O)(=O)n1nnc2ccccc21	89*	-11
CCn1ccc2sc(C)c(C(=O)N3CCC(C)CC3)c2c1=O	6	-2
Cc1nc2c(C(=O)NCCc3ccccc3)c[nH]n2c(=O)c1Cl	16	-9
Cc1ccc(-c2cc(O)cc3sc(=O)oc23)cc1	75*	-4
O=C1CCCC2=C1C(c1ccc([N+](=O)[O-])cc1)C1C(=O)c3ccccc3C1=N2 (stereo not drawn)	26	17
O=C(Nc1ccccc1Br)N1CCCC1c1nc(-c2ccc(F)cc2F)no1 (stereo not drawn)	-17	-7
COc1ccccc1-c1c(C)oc2c3c(ccc2c1=O)OCN(C(C)C)C3	-6	-7
CCCn1cnnc1C1CCCCN1C(=O)c1ccco1 (stereo not drawn)	1	0
SMILES	mHTT-CaM PPI inh	Pf apPOL block
Cc1cc(Cc2cc(C(C)(C)C)c(O)c(C(C)(C)C)c2)cc(C(C)(C)C)c1	34	x
COc1ccc(CNC(=O)COc2cc(C)c(Br)c(C)c2)cc1	-18	-5
Cn1nc(COc2ccc(F)cc2)c2c1CCN(C(=O)Nc1ccccc1C(F)(F)F)C2	25	0
CC[C@@H]1C(c2cccc(Cl)c2)=NN(c2ccccc2)[C@H]1C(=O)N1CCOC1=O	-61	-6
COc1ccc(OC)c(C=C2SC(=S)N(C(C)C(=O)O)C2=O)c1 (stereo not drawn)	15	-13
Cc1[nH]c2ccccc2c1SCCNC(=O)c1cccc(Cl)c1	23	-18
Cn1nccc1-c1nc(-c2ccc(Oc3ccc(Cl)cc3)cc2)no1	-32	0
N/C(=N\OC(=O)Oc1ccccc1)c1ccccn1	+	-3
Cc1cc(NC(=O)C2CCc3sc(C(=O)N(C)C)cc3C2)ccc1F (stereo not drawn)	12	-3
O=C(c1ccc(OCC2CCCN(C(=O)c3cccs3)C2)cc1)N1CCCC1 (stereo not drawn)	4	6
COc1cccc(C2C=C(c3ccc(Cl)cc3)Nc3ncnn32)c1OC (stereo not drawn)	58*	-5
COc1ccc(/C=C2\SC(=O)N(CCN)C2=O)cc1OC	4	-1
O=C(c1cccc([N+](=O)[O-])c1)N1CCN(c2cccc(Cl)c2Cl)CC1	74*	-1
O=C1OC(c2cccc([N+](=O)[O-])c2)=N/C1=C\c1cccs1	13	-2
COc1cccc(C=C2Oc3cc(O)ccc3C2=O)c1OC	-2	-2
Clc1ccc(CN2CCc3nc(Nc4ccc5c(c4)OCCO5)ncc3C2)cc1	77*	-1
Cc1nc(-c2nnc(NC(=O)CCSc3ccccc3)o2)cs1	12	8
COc1c(C(=O)N2CCOCC2)sc2ccc(F)cc12	-5	-1
CC1(C)CC(NC(=O)c2cncc(Br)c2)CC(C)(C)N1	-2	3
COc1ccc(-c2csc(=Nc3ccccc3)n2CCO)cc1F	53*	-3
COc1cc(CN2CCN(Cc3cccc(OC)c3OC)CC2)c([N+](=O)[O-])cc1OC	4	0
O=C1C(=Cc2ccccc2)Oc2c1ccc1c2CN(Cc2cccnc2)CO1	41	-26
FC(F)(F)c1c(-c2nnc(-c3ccc(Cl)cc3)o2)cnn1-c1ccc(Cl)cc1	x	0
O=C1ON=C(CSc2ccccc2)C1=Cc1ccccc1	x	61*
Fc1ccc2c(c1)Sc1ccccc1N2	74*	-10
SMILES	mHTT-CaM PPI inh	Pf apPOL block
COc1ccccc1NC(=O)N1CCCCCC1c1ccc(C)s1 (stereo not drawn)	-22	-2
COc1cccc(C2Sc3ccccc3NC3=C2C(=O)c2ccccc23)c1 (stereo not drawn)	76*	-93
Cn1nc(COc2cccc(F)c2)c2c1CCN(C(=O)Nc1cccc(Cl)c1)C2	14	-3
COCCNC(=O)C1c2ccccc2CC(=O)N1C(C)C (stereo not drawn)	-4	-8
O=[N+]([O-])c1ccccc1S(=O)(=O)Nc1ccc(Cl)c(Cl)c1	5	-11
c1cnc(-c2n[nH]c(C3CCN(CC4CCCCC4)CC3)n2)cn1	-1	-5
CCOc1cc(/C=C2\C(=O)Nc3ccc(Br)cc32)cc(Br)c1OCC	9	0
CCOc1ccc(N=c2scc(-c3ccc(F)cc3)n2CCCO)cc1	31	-7
COc1ccccc1NC(=O)N1CC(C)Oc2ccc(C)cc21 (stereo not drawn)	-2	-4
COC(=O)c1ccccc1NC(=O)N1CCc2c(nc(-c3ccc(F)cc3)[nH]c2=O)C1	-2	-4
Cc1ccc(C(C)(c2ccc(N)cc2)c2ccc(N)cc2)cc1	68*	-12
